# Experimental data published in PubChem BioAssay (Tox21).
# Unmarked numbers belong to inactive results. Records with an inconclusive call do not appear. Where a call stands in place of a potency, no number is given. The source made the active and inactive calls. Unless noted, calls come from the whole dose curve; as a rule, active = well fitted curve in the direction sought with a large enough effect in the repeat runs; inconclusive = weak or mixed curves; inactive = no such curve, though single readings can be large; an effect the other way counts as inactive or inconclusive.
# Assays:
# [1] = biological target: Thyrotropin receptor (Homo sapiens) (UniProt P16473); assay: qHTS assay to identify small molecule antagonists of the thyroid stimulating hormone receptor (TSHR) signaling pathway (AID 1259385; calls by dose curve; note: nearly all actives have a fitted effect of over 20% in size)
# Chain of Thyrotropin receptor (Homo sapiens) (P16473 whole entry, looked up): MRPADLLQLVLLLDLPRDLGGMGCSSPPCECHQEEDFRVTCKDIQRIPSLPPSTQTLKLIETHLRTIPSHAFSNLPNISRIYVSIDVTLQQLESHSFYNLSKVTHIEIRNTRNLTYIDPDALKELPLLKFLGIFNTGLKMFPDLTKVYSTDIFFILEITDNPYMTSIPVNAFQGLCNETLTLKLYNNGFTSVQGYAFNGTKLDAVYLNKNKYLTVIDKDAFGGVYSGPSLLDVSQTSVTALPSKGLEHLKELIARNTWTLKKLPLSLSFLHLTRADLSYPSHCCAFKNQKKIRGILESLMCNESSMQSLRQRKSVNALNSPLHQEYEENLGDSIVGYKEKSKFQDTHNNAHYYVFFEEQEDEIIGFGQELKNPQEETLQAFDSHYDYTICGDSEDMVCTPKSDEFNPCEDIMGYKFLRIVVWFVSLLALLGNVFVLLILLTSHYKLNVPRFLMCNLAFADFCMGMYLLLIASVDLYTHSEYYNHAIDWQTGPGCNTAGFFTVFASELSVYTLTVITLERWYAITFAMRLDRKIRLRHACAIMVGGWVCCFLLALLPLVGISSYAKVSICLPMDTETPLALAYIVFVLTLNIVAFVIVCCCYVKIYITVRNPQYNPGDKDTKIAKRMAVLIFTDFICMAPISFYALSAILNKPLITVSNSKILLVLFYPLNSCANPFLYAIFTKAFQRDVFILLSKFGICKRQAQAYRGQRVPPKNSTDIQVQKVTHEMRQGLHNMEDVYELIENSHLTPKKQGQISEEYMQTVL
# In short: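 TSHR-HEK293 cells were plated and held 18 h at 37C/5% CO2, then given compound plus Ro20-1724 and stimulated with TSH at 1.5 ng/mL final. After 30 min at room temperature, cAMP was detected with cAMP-d2/anti-cAMP-cryptate (1 h) by fluorescence.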
# [2] = qHTS assay to identify small molecule agonists of the estrogen receptor alpha (ER-alpha) signaling pathway in the presence of an antagonist - cell viability counter screen (AID 1259386);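 note: series mostly up to about 92 µM; cells exposed to compounds for 22 h at 37 °C before the viability read; nearly all actives have a fitted effect of over 30% in size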
# In short: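 Read-out: CellTiter-Fluor fluorescence after 1hr reagent incubation, measured in the same wells as the luciferase readout. VM7Luc4E2 cells were exposed to 15 compound concentrations with 10.0nM ICI-182,780 for 22hr at 37C.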
# [3] = qHTS assay to identify small molecule antagonists of the progesterone receptor (PR) signaling pathway - cell viability counter screen (AID 1346798); note: series mostly up to about 92 µM; nearly all actives have a fitted effect of over 50% in size
# In short: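 Measures cytotoxicity in parallel with the PR antagonist reporter read: HEK293T PR-UAS-bla cells get compound and R5020 for 16 hr, and remaining viable cells are quantified by CellTiter-Glo luminescence.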
# [4] = qHTS assay to identify small molecule agonists of the progesterone receptor (PR) signaling pathway - cell viability counter screen (AID 1346799; calls by dose curve; note: nearly all actives have a fitted effect of over 45% in size)
# In short: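 Using the same plates as the PR reporter screen, HEK293T PR-UAS-bla cells received compounds for 16 hr at 37C and were then lysed with CellTiter-Glo; luminescence was read 30 min later at room temperature.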
# [5] = qHTS assay to identify small molecule antagonists of the TGF-beta/Smad signaling pathway - cell viability counter screen (AID 1346824); note: nearly all actives have a fitted effect of over 50% in size
# In short: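 SBE-bla HEK 293T cells were plated overnight at 37 C, then given compounds in DMSO plus TGF-beta1 (added as 0.25 ng/mL solution) for 5 hr. After the bla read, CellTiter-Glo was added to the same wells and luminescence read after 30 min at room temperature.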
# [6] = qHTS assay to identify small molecule agonists of the TGF-beta/Smad signaling pathway - cell viability counter screen (AID 1346829); note: top concentration of the series differs between compounds; nearly all actives have a fitted effect of over 45% in size
# In short: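 Tox21 qHTS format: SBE-bla HEK 293T cells treated with DMSO-dissolved compounds for 5 hr; CellTiter-Glo luminescence after 30 min at room temperature.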
# [7] = qHTS assay to identify small molecule agonists of the TGF-beta/Smad signaling pathway (AID 1346859; active = well fitted activation curve with a large enough effect in the signal ratio in the repeat runs, not every such curve was filed as active; the % refers to the signal ratio; note: series mostly up to about 77 µM)
# In short: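 Beta-lactamase reporter activity downstream of Smad binding elements was measured in stably transfected HEK 293T cells; compounds were incubated for 5 hr, substrate for 2 hr at room temperature.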
# [8] = Human pregnane X receptor (PXR) small molecule agonists, qHTS cell viability counter screen (AID 1346977); note: nearly all actives have a fitted effect of over 50% in size; note: potency is the fitted concentration of half-maximal effect
# In short: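 After a 5hr pre-incubation, PXR-Luc HepG2 cells received compounds plus positive control in DMSO and were kept 24hr at 37C. Cell viability was quantified by fluorescence from CellTiter-Fluor added for the final hour.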
# [9] = Caspase-3/7 induction in HepG2 cells by small molecules, qHTS assay (AID 1346978); note: nearly all actives have a fitted effect of over 15% in size
# In short: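 Wild-type HepG2 cells (2,000/well) were settled 5 h at 37 C, 5% CO2, then exposed to compounds in DMSO for 17 h. Caspase-3/7 activity was read by luminescence 30 min after adding Caspase-Glo 3/7 reagent at room temperature.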
# [10] = Caspase-3/7 induction in CHO-K1 cells by small molecules, qHTS cell viability counter screen (AID 1346979); note: nearly all actives have a fitted effect of over 35% in size
# In short: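 Multiplexed with Caspase-Glo 3/7 in CHO-K1 cells, this counter screen added CellTiter-Fluor after 16hr of compound exposure and recorded fluorescence 1hr later.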
# [11] = Caspase-3/7 induction in CHO-K1 cells by small molecules, qHTS assay (AID 1346980); note: nearly all actives have a fitted effect of over 15% in size
# In short: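 Wild-type cells were seeded at 1,500 per well and settled 5 hr at 37 C, 5% CO2, then exposed to DMSO-dissolved compounds for 17 hr. Caspase-Glo 3/7 reagent was added, and luminescence was read after 30min at room temperature.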
# [12] = Caspase-3/7 induction in HepG2 cells by small molecules, qHTS cell viability counter screen (AID 1346981); note: series mostly up to about 92 µM; nearly all actives have a fitted effect of over 30% in size
# In short: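 Fluorescence read-out of live-cell protease activity (CellTiter-Fluor) after 1 hr with reagent. This was measured in the same wells as the caspase-3/7 luminescence, on HepG2 cells exposed to DMSO-dissolved compounds for 16 hr at 37 C.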
# [13] = biological target: Nuclear receptor subfamily 1 group I member 2 (Rattus norvegicus) (UniProt Q9R1A7); assay: Rat pregnane X receptor (rPXR) activation by small molecules, qHTS assay (AID 1346983); conditions: rPXR luciferase reporter cells, One-Glo luminescence, 24 h; active compounds read high; note: nearly all actives have a fitted effect of over 20% in size
# Chain of Nuclear receptor subfamily 1 group I member 2 (Rattus norvegicus) (Q9R1A7 whole entry, looked up): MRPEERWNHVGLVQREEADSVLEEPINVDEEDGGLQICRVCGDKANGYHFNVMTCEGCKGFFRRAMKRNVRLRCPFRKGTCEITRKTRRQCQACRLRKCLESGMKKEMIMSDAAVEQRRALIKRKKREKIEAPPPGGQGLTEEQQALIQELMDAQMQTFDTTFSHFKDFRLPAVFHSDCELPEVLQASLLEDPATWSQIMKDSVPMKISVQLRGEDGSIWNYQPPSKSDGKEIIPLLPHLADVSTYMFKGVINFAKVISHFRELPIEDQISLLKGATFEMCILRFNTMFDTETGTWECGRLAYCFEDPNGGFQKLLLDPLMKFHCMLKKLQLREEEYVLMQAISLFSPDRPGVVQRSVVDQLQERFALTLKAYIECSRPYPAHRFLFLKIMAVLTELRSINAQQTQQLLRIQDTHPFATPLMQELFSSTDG
# In short: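 Cell-based rPXR luciferase reporter assay, 2,000 cells per well, rested 5hr at 37 C before compound addition in DMSO, then 24 hr at 37 C. One-Glo reagent was added and luminescence read after 30 min at room temperature.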
# [14] = biological target: Progesterone receptor (Homo sapiens) (UniProt P06401); assay: qHTS assay to identify small molecule agonists of the progesterone receptor (PR) signaling pathway (AID 1346784; calls by dose curve; note: nearly all actives have a fitted effect of over 30% in size)
# Chain of Progesterone receptor (Homo sapiens) (P06401 whole entry, looked up): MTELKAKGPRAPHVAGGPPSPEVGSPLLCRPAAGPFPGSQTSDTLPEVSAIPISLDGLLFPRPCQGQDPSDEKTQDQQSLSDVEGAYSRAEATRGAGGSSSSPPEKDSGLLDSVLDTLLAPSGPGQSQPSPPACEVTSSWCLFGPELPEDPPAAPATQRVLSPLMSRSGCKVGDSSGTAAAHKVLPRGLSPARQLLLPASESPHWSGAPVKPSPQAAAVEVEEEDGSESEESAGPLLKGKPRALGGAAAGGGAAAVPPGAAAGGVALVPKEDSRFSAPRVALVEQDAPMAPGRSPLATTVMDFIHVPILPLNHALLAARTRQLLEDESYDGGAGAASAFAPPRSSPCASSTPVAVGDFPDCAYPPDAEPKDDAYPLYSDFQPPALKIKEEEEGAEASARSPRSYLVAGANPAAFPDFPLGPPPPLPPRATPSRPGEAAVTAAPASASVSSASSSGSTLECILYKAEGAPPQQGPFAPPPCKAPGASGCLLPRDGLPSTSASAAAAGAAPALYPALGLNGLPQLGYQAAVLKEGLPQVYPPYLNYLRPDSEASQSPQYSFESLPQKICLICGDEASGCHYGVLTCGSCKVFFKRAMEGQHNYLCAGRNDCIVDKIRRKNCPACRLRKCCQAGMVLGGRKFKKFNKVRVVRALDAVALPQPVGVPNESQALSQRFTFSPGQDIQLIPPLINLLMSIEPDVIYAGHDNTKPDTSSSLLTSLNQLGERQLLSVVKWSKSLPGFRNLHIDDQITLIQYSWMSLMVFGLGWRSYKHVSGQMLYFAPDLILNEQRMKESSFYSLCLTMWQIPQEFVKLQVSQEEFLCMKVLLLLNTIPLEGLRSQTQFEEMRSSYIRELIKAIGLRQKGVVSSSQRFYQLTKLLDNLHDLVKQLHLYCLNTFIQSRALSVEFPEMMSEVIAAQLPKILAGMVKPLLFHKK
# In short: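 Seed PR-UAS-bla HEK 293T cells (2% charcoal-stripped FBS), incubate 6 hr at 37C; add compounds in DMSO, 16 hr at 37C; add LiveBLAzer B/G substrate, 2 hr RT; read fluorescence intensity.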
# [15] = biological target: Progesterone receptor (Homo sapiens) (UniProt P06401); assay: qHTS assay to identify small molecule antagonists of the progesterone receptor (PR) signaling pathway (AID 1346795; active = well fitted inhibition curve with a large enough effect in the signal ratio in the repeat runs, not every such curve was filed as active; the % refers to the signal ratio)
# In short: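 Screening used a GripTite HEK293T line with PR-responsive UAS-beta-lactamase. Cells were challenged with compound in the presence of 1 nM R5020 final for 16 hr at 37C; B/G FRET substrate, 2 hr room temperature, fluorescence.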
# [16] = biological target: Nuclear receptor subfamily 1 group I member 2 (Homo sapiens) (UniProt O75469); assay: Human pregnane X receptor (PXR) small molecule agonists, qHTS assay (AID 1346982); note: nearly all actives have a fitted effect of over 35% in size; note: potency is the fitted concentration of half-maximal effect
# Chain of Nuclear receptor subfamily 1 group I member 2 (Homo sapiens) (O75469 whole entry, looked up): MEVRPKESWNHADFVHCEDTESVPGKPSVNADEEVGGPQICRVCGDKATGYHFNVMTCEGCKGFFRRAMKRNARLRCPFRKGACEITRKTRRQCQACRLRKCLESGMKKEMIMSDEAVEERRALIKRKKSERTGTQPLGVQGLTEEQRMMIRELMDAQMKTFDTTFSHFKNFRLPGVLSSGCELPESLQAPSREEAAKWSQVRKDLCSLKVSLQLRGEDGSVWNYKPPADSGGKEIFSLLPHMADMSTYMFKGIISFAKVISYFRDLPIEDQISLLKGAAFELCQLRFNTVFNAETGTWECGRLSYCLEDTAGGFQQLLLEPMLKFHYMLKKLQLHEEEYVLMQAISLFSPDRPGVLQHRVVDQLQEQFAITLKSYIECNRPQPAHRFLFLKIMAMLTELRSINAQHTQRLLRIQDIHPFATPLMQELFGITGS
# In short: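 HepG2 PXR-Luc reporter line, 5% charcoal-stripped FBS; 5 hr pre-incubation, compound (DMSO) 24 hr at 37 C/5% CO2; ONE-Glo 30 min RT; luminescence read-out.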
# [17] = biological target: Nuclear receptor subfamily 1 group I member 2 (Homo sapiens) (UniProt O75469); assay: CYP3A4 induction through human pregnane X receptor (PXR) by small molecules, qHTS assay (AID 1346984); note: nearly all actives have a fitted effect of over 40% in size; note: potency is the fitted concentration of half-maximal effect
# In short: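 HepG2-derived DPX-2 line carrying PXR plus a CYP3A4-promoter luciferase reporter; cells plated 5 hr, compound-exposed 24 hr at 37C. CYP3A4 activity probed with 3uM (final) Luciferin-IPA for 3hr, then luciferase read after One-Glo.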
# [18] = biological target: Nuclear receptor subfamily 1 group I member 2 (Homo sapiens) (UniProt O75469); assay: Human pregnane X receptor (PXR) activation by small molecules, qHTS assay (AID 1346985); note: nearly all actives have a fitted effect of over 40% in size
# In short: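 DPX-2 cells (HepG2 co-transfected with a PXR response element and a CYP3A4-promoter luciferase construct) were seeded at 2,000 per well, rested 5 hr at 37C, then exposed to DMSO-dissolved compounds for 24 hr. Activation was read as luciferase luminescence.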
# [19] = biological target: Thyrotropin-releasing hormone receptor (Homo sapiens) (UniProt P34981); assay: qHTS assay to identify small molecule antagonists of the thyrotropin-releasing hormone receptor (TRHR) signaling pathway (AID 1346877; active = well fitted inhibition curve with a large enough effect in the repeat runs, not every such curve was filed as active; note: series mostly up to about 51 µM)
# Chain of Thyrotropin-releasing hormone receptor (Homo sapiens) (P34981 whole entry, looked up): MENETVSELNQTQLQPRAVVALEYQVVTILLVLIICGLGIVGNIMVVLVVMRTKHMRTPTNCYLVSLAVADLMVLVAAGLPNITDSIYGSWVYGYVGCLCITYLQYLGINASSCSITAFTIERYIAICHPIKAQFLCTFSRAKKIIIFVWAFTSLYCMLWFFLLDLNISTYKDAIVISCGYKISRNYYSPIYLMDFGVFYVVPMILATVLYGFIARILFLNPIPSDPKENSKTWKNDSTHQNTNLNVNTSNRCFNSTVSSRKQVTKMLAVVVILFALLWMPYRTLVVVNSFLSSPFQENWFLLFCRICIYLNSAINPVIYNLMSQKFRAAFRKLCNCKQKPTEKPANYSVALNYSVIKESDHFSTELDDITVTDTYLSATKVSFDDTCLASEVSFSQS
# In short: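 HEK293/TRHR cells, 18 h, 37 °C; Ca2+ dye 2 h; cpd 5 min RT; TRH 1 nM final; fluorescence read 3 min, 1 s intervals; 15 concs, triplicate.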
# [20] = biological target: Thyrotropin-releasing hormone receptor (Homo sapiens) (UniProt P34981); assay: qHTS assay to identify small molecule agonists of the thyrotropin-releasing hormone receptor (TRHR) signaling pathway (AID 1346891; calls by dose curve;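 note: HEK293 cells expressing TRHR with calcium dye readout; series mostly up to about 58 µM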)
# In short: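 Overnight-plated (18 h, 37 °C, 5% CO2) TRHR-Hek293 cells; 2 h calcium dye at 37 °C; compound in DMSO; 3-min kinetic fluorescence read.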
compound,measurement,setting,value
COCCc1ccc(OCC(O)CNC(C)C)cc1 (stereo not given),Potency,[1],inactive
same,Potency,[2],inactive
same,Potency,[3],inactive
same,Potency,[4],inactive
same,Potency,[5],inactive
same,outcome,[6],inactive
same,outcome,[7],inactive
same,Potency,[8],inactive
same,Potency,[9],inactive
same,Potency,[10],inactive
same,outcome,[11],inactive
same,Potency,[12],inactive
same,max activation,[13],-0.133%
C1OCOCO1,Potency,[1],inactive
same,Potency,[14],inactive
same,Potency,[15],inactive
same,Potency,[3],inactive
same,Potency,[4],inactive
same,outcome,[7],inactive
same,Potency,[8],inactive
same,Potency,[9],inactive
same,Potency,[10],inactive
same,Potency,[12],inactive
same,Potency,[16],inactive
CO/N=C(/C(=O)N[C@@H]1C(=O)N2C(C(=O)OCOC(=O)C(C)(C)C)=C(C)CS[C@H]12)c1csc(N)n1,Potency,[1],inactive
same,Potency,[14],inactive
same,Potency,[15],inactive
same,Potency,[3],inactive
same,Potency,[4],inactive
same,Potency,[5],inactive
same,outcome,[6],inactive
same,outcome,[7],inactive
same,Potency,[8],inactive
same,Potency,[9],inactive
same,Potency,[10],inactive
same,outcome,[11],inactive
same,Potency,[12],inactive
same,Potency,[16],inactive
Cc1cccn2c(=O)c(-c3nnn[nH]3)cnc12,"activity change, negative = inhibition",[1],-4.29% [at 19 µM]
same,activation,[14],2.07% [at 19 µM]
same,Potency,[3],inactive
same,"activity change, negative = cytotoxicity",[4],11.1% [at 19 µM]
same,"viability change, negative = cytotoxic",[5],3.02% [at 15.8 µM]
same,"activity change, negative = cytotoxicity",[6],2.08% [at 15.8 µM]
same,activation,[7],-4.24% [at 15.8 µM]
same,"activity change, negative = cytotoxicity",[8],-2.85% [at 19 µM]
same,caspase activation,[9],-1.09% [at 19 µM]
same,Potency,[10],inactive
same,caspase-3/7 activation,[11],-1.17% [at 19 µM]
same,"activity change, negative = cytotoxicity",[12],-1.23% [at 19 µM]
same,activation,[16],-6.8% [at 19 µM]
same,max activation,[13],-7.7%
same,Potency,[17],inactive
same,Potency,[18],inactive
CC(C)(O)C#CC(C)(C)O,Potency,[1],inactive
same,Potency,[14],inactive
same,Potency,[3],inactive
same,Potency,[4],inactive
same,Potency,[5],inactive
same,outcome,[7],inactive
same,outcome,[19],inactive
same,outcome,[20],inactive
same,Potency,[8],inactive
same,Potency,[9],inactive
same,Potency,[10],inactive
same,Potency,[12],inactive
same,Potency,[16],inactive
CCN(CC)CCOCCOC(=O)C1(c2ccccc2)CCCC1,Potency,[1],inactive
same,Potency,[14],inactive
same,Potency,[15],inactive
same,Potency,[4],inactive
same,Potency,[5],inactive
same,outcome,[6],inactive
same,outcome,[7],inactive
same,Potency,[8],26.6 µM (active)
same,Potency,[9],inactive
same,Potency,[10],inactive
same,outcome,[11],inactive
same,Potency,[12],inactive
same,max activation,[13],0.476%
same,Potency,[17],12.6 µM (active)
CC(C)(C)c1nnc(NS(=O)(=O)c2ccccc2)s1,Potency,[1],inactive
same,Potency,[14],inactive
same,Potency,[15],inactive
same,Potency,[3],inactive
same,Potency,[4],inactive
same,Potency,[5],inactive
same,outcome,[6],inactive
same,outcome,[7],inactive
same,outcome,[19],inactive
same,outcome,[20],inactive
same,Potency,[8],inactive
same,Potency,[9],inactive
same,Potency,[10],inactive
same,Potency,[12],inactive
same,Potency,[16],11.9 µM (active)
CN(C)CCCNCCCN(C)C,Potency,[1],inactive
same,Potency,[14],inactive
same,Potency,[15],inactive
same,Potency,[3],inactive
same,Potency,[4],inactive
same,outcome,[7],inactive
same,outcome,[19],inactive
same,outcome,[20],inactive
same,Potency,[8],inactive
same,Potency,[9],inactive
same,Potency,[10],inactive
same,outcome,[11],inactive
same,Potency,[12],inactive
same,Potency,[16],inactive
